SUMO1 PPI mod: modulators of human SUMO1-mediated protein-protein interactions | SUMO1 binding to a labelled peptide, TR-FRET, 1 h | inhibition, % at 20 µM | 360,000 tested, 0.33% active | AID 602429; in the data active means inhibition above about 37%
ATG4B inhibitor: ATG4B (human) cysteine protease inhibition | Q9Y4P1 | ATG4B cleavage of LC3-PLA2, NBD-HPC fluorescence, 1 h | inhibition, % at 8.33 µM | 340,000 tested, 0.51% active | AID 504462
Rin1-Abl PPI inh: human Rin1-Abl interaction inhibition. P00519+Q13671. TR-FRET Rin1/Abl binding, biochemical. inhibition, % at 7.35 µM. 360,000 tested, 0.4% active; in the data active means inhibition above about 5%, passing the limit was not always enough
Neddyl block: inhibitors of human cullin neddylation | P61081+Q13564 | TR-FRET cullin neddylation, biochemical | inhibition, % at 25 µM | 360,000 tested, 0.58% active; in the data active means inhibition above about 36%
Neddyl conf: cullin neddylation inhibition, confirmation. 1,800 tested, 13% active. calls only at 25 µM. AID 652217. shares compounds with Neddyl block. TR-FRET cullin neddylation biochemical assay;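 further: neddylation substrate is the cullin 1 ring ligase complex with SKP2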
Of the large screens only hits and unclear results are named; the others gave an inactive call (follow-up assays come after a bar, where shown). Hits are enriched below; roughly 1.7% of the tested compounds scored in any of these assays. Unless noted, no stated cut-off is given here; in the data, active means inhibition above about 40%; inactive means the rest.

C/C(N)=C(/C#N)C(=O)COc1ccc(Cl)cc1Cl	SUMO1 PPI mod 61
Cn1c(=O)ccc2ccccc21	none (no result: ATG4B inhibitor)
COc1ccc(CNC(=O)CSc2cccc3cccnc23)cc1	Neddyl block 43 | Neddyl conf inactive
O=C(NN1C(=O)c2ccccc2NC1c1ccoc1)c1ccccc1 (centres undefined)	none (not shown: Neddyl block)
Cc1nc(SCC(=O)Nc2ccc(OCc3ccccc3)cc2)n[nH]1	none
O=C1Nc2ccc(S(=O)(=O)N3CCCC3)c3cccc1c23	Neddyl block 40 | Neddyl conf inactive
C/C(Nc1ccc(Cl)cc1)=C1/CCOC1=O	none
c1cncc(CNc2ncnc3ccc(-c4ccc5c(c4)OCO5)cc23)c1	Neddyl block 28.1 | Neddyl conf inactive
CC1CC(=O)c2cnc(Nc3ccccc3)nc2C1 (centres undefined)	Neddyl block 38.1
S=c1nc(-c2ccccn2)c(-c2ccccn2)n[nH]1	none (no result: ATG4B inhibitor)
O=C1NC(c2ccc3c(c2)OCO3)Oc2ccccc21 (centres undefined)	Neddyl block 42 | Neddyl conf inactive
COc1ccc2c(ccc[n+]2[O-])c1	none
CC1(C(=O)Nc2ccc(Cl)c(Cl)c2)CCN1Cc1cc2ccccc2o1 (centres undefined)	none (no result: ATG4B inhibitor)
COc1ccc(C(C)=O)cc1Cn1c(C)c(C(=O)NCc2cccc(C)c2)sc1=O	none (no result: ATG4B inhibitor)
Cc1ccc(C2NC(=O)c3c(sc4c3CCN(C)C4)N2)o1 (centres undefined)	Neddyl block 43.5 | Neddyl conf inactive
CCOC(=O)[C@]12CCCC=C1N(Cc1ccco1)C(=O)[C@H](CC(=O)NCC13CC4CC(CC(C4)C1)C3)C2	none (no result: ATG4B inhibitor, Rin1-Abl PPI inh)
COc1ccccc1CCC(=O)Nc1ccc2c(c1)c(=O)n(C)n2-c1cccs1	none (no result: ATG4B inhibitor)
Cc1cccc(C2Nc3ccccc3C(=O)N2c2ccccc2)n1 (centres undefined)	none (not shown: Neddyl block)
CCCCn1c2nc3ccccc3nc2c2c(=O)n(-c3ccccc3)cnc21	Neddyl block 47 | Neddyl conf inactive
CCOC(=O)[C@]12CCCC=C1N(CCc1ccc(OC)c(OC)c1)C(=O)[C@H](CC(=O)N1CCN(C(=O)C3CC3)CC1)C2	none (no result: ATG4B inhibitor, Rin1-Abl PPI inh)
CCc1nn(CC(=O)NCCC(C)C)c(=O)c2cc3c(OC)cccc3n12	Neddyl block 39.8 | Neddyl conf inactive
O=C(O)c1c2c(nc3ccc(S(=O)(=O)N4CCC(C(=O)NC5CCCCCC5)CC4)cc13)CCCC2	SUMO1 PPI mod 42
CCN1C[C@@H]2[C@@H]3C(=O)N(C)C(=O)[C@@H]3[C@](Cc3ccccc3)(C1=O)N2C(=O)c1ccc(C(C)(C)C)cc1	none
CCN1CCN(Cc2ccc(NC(=O)c3ccc(C)c(NC(=O)c4ccno4)c3)cc2C(F)(F)F)CC1	none
O=C(Nc1nnc([C@H]2C[C@H](O)[C@@H](CO)O2)s1)c1cccc(Oc2ccccc2)c1	none (no result: ATG4B inhibitor)
CCN1CCN(C(=O)c2ccc3nc(-c4ccccc4)c(-c4ccccc4)nc3c2)CC1	Neddyl block 60 | Neddyl conf active
CCNC(=O)C1CCCN(C(=O)c2ccc(C(=O)OC)cc2)CC1 (centres undefined)	none (no result: ATG4B inhibitor)
CCCc1c(C(=O)N/N=C/c2c(OC)ccc3ccccc23)nnn1-c1nonc1N	Neddyl block 49.1 | Neddyl conf inactive
NC(N)=Nc1ccc(C=C2C=Cc3ccccc32)cc1	none
COc1ccc(C2CC(c3ccc(OC)cc3)n3nc(NC(=O)c4ccco4)nc3N2)cc1 (centres undefined)	Neddyl block 38.8 | Neddyl conf inactive
COc1ccc(/C=N/NC(=O)Cc2ccc(Cl)cc2)cc1OC	none
Cc1ccc(-c2cc(-c3ccco3)c(C#N)c(=O)[nH]2)cc1	Neddyl block 96 | Neddyl conf inactive
COc1ccc(/C=C/c2cc(C(F)(F)F)[nH]c(=O)n2)cc1OC	none
CN(C)CCNc1nc(-c2ccco2)c2c(c1C#N)CC(C)(C)OC2	Neddyl block 50.7 | Neddyl conf active
Cc1cn([C@H]2C[C@H](O)[C@@H](CNCc3ccc(Oc4cc(-n5cccn5)ncn4)cc3)O2)c(=O)[nH]c1=O	none (no result: ATG4B inhibitor)
O=S(=O)(Nc1nc2ccccc2nc1NCC1CCCO1)c1ccccc1 (centres undefined)	Neddyl block 38.8 | Neddyl conf inactive
Cc1ccc(S(=O)(=O)[N-]c2nc3ccccc3nc2-n2cc[n+](CCC(C)C)c2)cc1	Neddyl block 44 | Neddyl conf inactive
Fc1cc(F)c2nc(Nc3nc4cc5c(cc4s3)OCO5)sc2c1	SUMO1 PPI mod 83.5
N#CC1=C(N)N(c2ccccc2)C(c2ccco2)C1(C#N)C#N (centres undefined)	Neddyl block 39.4
CCCNC(=O)c1ccccc1NC(=O)c1ccc2c(=O)n3c(nc2c1)CCC3	Neddyl block 46.2
COc1ccc(CCNC(=O)C2(C)CCC(=O)N2Cc2ccc(F)cc2Cl)cc1OC (centres undefined)	Neddyl block 52 | Neddyl conf inactive
CC(=O)c1cc2ccc(O)cc2oc1=O	none (not shown: Neddyl block)
Cc1ccc([C@@H]2CC=C(C(=O)O)[C@H](c3ccc(C(C)(C)C)cc3)N2S(=O)(=O)c2ccc(C)cc2)cc1	none
Cc1c(Oc2ccc(C(F)(F)F)cc2[N+](=O)[O-])ccc2c3c(c(=O)oc12)CCC3	Neddyl block 40.1 | Neddyl conf inactive
CCOC(=O)c1csc(NC(=O)CCS(=O)(=O)c2ccc(Cl)cc2)n1	none (no result: ATG4B inhibitor)
CC(=O)Nc1ccc(NC(=O)CSc2nc(=O)n(Cc3cccnc3)c3c2CCC3)cc1	none
COc1ccc(NC(=O)CSc2nnc3ccc(-c4cccnc4)nn23)cc1OC	none
CCOC(=O)N1CCN(S(=O)(=O)c2ccc3c4c(cccc24)C(=O)N3)CC1	Neddyl block 52 | Neddyl conf active
Cc1c(C)c2ccc(OCC(=O)Nc3ccc(CN4CCOCC4)cc3)cc2oc1=O	Neddyl block 52 | Neddyl conf inactive
COC(=O)CCCn1cc(CN2CC(N3CCN(Cc4ccccc4F)CC3)CS2(=O)=O)nn1 (centres undefined)	none (no result: ATG4B inhibitor, Rin1-Abl PPI inh)
CCOCCCn1c(C)nc2c(c1=O)c1nc3ccccc3nc1n2CCC1=CCCCC1	Neddyl block 44.7 | Neddyl conf inactive
CCCCCCCCCCCCCCCC[N+](C)(C)CC	none
Nc1c(C(=O)c2ccccc2)oc2ccccc12	none
CCOC(=O)C1=C(C)NC(C)=C(C(=O)OCC)C1C(=O)OCC(=O)NC1CCCCC1	Neddyl block 39.3 | Neddyl conf inactive
CCN(CC(=O)Nc1ccc(NC(C)=O)cc1)C(=O)/C=C/c1cn(-c2ccccc2)nc1-c1cccs1	Neddyl block 50.0
CCCCC[n+]1ccn(-c2nc3ccccc3nc2[N-]S(=O)(=O)c2ccccc2)c1	none
CC(=O)Nc1ccc(NC(=O)c2cc(-c3ccc(C)cc3O)n[nH]2)cc1	SUMO1 PPI mod 74.4, Neddyl block 77.7 | Neddyl conf active
CCOc1ccc(NC(=S)NC(=O)/C=C/c2ccco2)cc1	none
COc1ccc(C(=O)Nc2ccc(C(=O)Nc3nccs3)cc2)cc1[N+](=O)[O-]	SUMO1 PPI mod 53.6
CCN(CC)c1ccc(/C=N/NC(=O)Cc2ccc(OC)c(OC)c2)cc1	Neddyl block 49 | Neddyl conf active

Screens deposited in PubChem BioAssay by several laboratories.
